An excerpt weighted towards active compounds, which were near 3.3% of everything screened.
KinaseGlo FLuc = Kinase-Glo luciferase inhibition (counter-screen); Kinase-Glo luciferase, ATP luminescence, 8 min; Potency, µM (highest dose often 38.3 µM), usual class: inhibitors; actives 0.28% (n = 200,000); note: nearly all actives have a fitted effect of over 60% in size
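Recombinant Kinase-Glo luciferase, 10 uM ATP (linear range), luciferin; imidazole pH 7.2 / KCl / MgCl2 / Tween / BSA buffer; 8 min RT; luminescence.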
NPSR antag = neuropeptide S receptor (human) antagonism, cAMP; Q6W5P4; CHO-NPSR cells, cAMP TR-FRET, antagonist mode; Potency, µM (highest dose often 38.3 µM), hits mostly inhibitors; actives 1% (n = 220,000); AID 1461; note: nearly all actives have a fitted effect of over 50% in size
Target sequence (Q6W5P4 whole entry, looked up): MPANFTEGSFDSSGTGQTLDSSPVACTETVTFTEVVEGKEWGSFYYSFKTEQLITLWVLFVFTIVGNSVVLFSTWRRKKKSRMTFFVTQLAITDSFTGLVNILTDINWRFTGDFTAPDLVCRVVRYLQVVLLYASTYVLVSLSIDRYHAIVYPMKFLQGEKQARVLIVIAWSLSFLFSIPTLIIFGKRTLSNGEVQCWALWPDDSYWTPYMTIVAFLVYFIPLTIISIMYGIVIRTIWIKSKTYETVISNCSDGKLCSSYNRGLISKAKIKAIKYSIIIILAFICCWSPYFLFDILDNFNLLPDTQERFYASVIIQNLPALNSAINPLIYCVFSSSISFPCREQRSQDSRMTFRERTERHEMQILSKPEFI
Tau fluor counter = counter-screen for tau fibril formation inhibitors | tau K18 P301L Alexa594 fluorescence, heparin fibrillization | Potency, µM (titrated, usually from 57.7 µM) | actives 0.93% (n = 280,000) | AID 1463; note: nearly all actives have a fitted effect of over 55% in size
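Human K18 P301L tau (15 uM unlabeled plus 0.24 uM Alexa 594-labeled, final) in 100 mM sodium acetate pH 7 was mixed with compound and 20 uM heparin and incubated 6 hr at 37 C.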
Tau fibril ThT = inhibitors of human tau fibril formation, thioflavin T binding | P10636 | recombinant tau K18 P301L, heparin-induced fibrillization, ThT fluorescence | Potency, µM (top dose mostly 57.4 µM), most hits filed as inhibitors | actives 2.1% (n = 270,000) | AID 1460; note: nearly all actives have a fitted effect of over 55% in size
Target sequence (P10636 561-689 P618L limits assumed): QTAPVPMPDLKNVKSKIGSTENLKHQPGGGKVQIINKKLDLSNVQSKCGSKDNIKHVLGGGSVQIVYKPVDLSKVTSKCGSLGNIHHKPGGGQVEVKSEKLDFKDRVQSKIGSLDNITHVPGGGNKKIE
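Recombinant human tau K18 fragment […] carrying P301L, 15 uM unlabeled plus 0.24 uM Alexa 594-labeled, was fibrillized with 20 uM heparin in 100 mM sodium acetate pH 7 for 6 hr at 37 C; 30 uM ThT fluorescence read after 1 hr.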
Tau fibril FP = inhibitors of human tau fibril formation. P10636. K18 P301L tau heparin fibrillization, Alexa594 FP, 6 h. Potency, µM (highest dose often 57.7 µM), most hits filed as inhibitors. actives 0.39% (n = 280,000); note: nearly all actives have a fitted effect of over 55% in size
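Heparin (20 uM) drove fibril formation of recombinant tau K18 P301L, 15 uM unlabeled with 0.24 uM Alexa 594 label, for 6 hr at 37 C in 100 mM sodium acetate pH 7. Fluorescence polarization (555/632 nm) read 1 hr after 30 uM ThT.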
Hits are given with their value; [ ] = another dose, or the depositor's remark. Calls come from the whole dose curve; as a rule, active = well fitted curve in the direction sought with a large enough effect; inconclusive = small, poorly fitted or top-dose-only effect, or another doubt; inactive = no such curve, though single readings can be large; an effect the other way counts as inactive or inconclusive.

What do the screens show for `CCOC(=O)c1c(C)oc2nc(C)nc(N3CCN(c4ccc(C(C)=O)cc4)CC3)c12`?
Tau fluor counter: inactive; Tau fibril ThT: inconclusive; Tau fibril FP: inactive

What do the screens show for `O=C(Cc1nc2ccccc2[nH]1)c1ccc([N+](=O)[O-])cc1`?
NPSR antag: inactive; Tau fluor counter: inconclusive; Tau fibril ThT: 16µM; Tau fibril FP: inconclusive

Results for Clc1cccc(CN2CCC(Cc3ccccc3)CC2)c1 ?
NPSR antag: inactive; Tau fluor counter: 13µM[quencher]; Tau fibril ThT: 18µM; Tau fibril FP: inactive

Results for CNc1ccc(/C=C/C(=O)c2ccc(C)cc2)cc1[N+](=O)[O-] ?
KinaseGlo FLuc: inactive; NPSR antag: inactive; Tau fluor counter: inactive; Tau fibril ThT: 3.16µM; Tau fibril FP: inactive

How did CCOc1ccc(Nc2nc3c(S(=O)(=O)c4ccc(C(C)C)cc4)nnn3c3ccsc23)cc1 do in these assays?
Tau fluor counter: inconclusive; Tau fibril ThT: inactive; Tau fibril FP: inactive

Results for CCSc1nnc(NC(=O)CSc2nc3c(cc2C#N)CCCC3)s1 ?
KinaseGlo FLuc: inactive; NPSR antag: inactive; Tau fluor counter: inconclusive; Tau fibril ThT: 2.8µM; Tau fibril FP: inactive

What do the screens show for `O=C1c2cccc3c(N4CCCCC4)ccc(c23)C(=O)N1c1ccccn1`?
KinaseGlo FLuc: inactive; NPSR antag: inactive; Tau fluor counter: inactive; Tau fibril ThT: inconclusive; Tau fibril FP: inactive

What do the screens show for `CCOC(=O)c1cc2c(ccn2C)n1CC(=O)Nc1ccc(F)cc1`?
KinaseGlo FLuc: inactive; NPSR antag: inactive; Tau fluor counter: inconclusive; Tau fibril ThT: 28µM; Tau fibril FP: inconclusive

Results for CCCCCNC(=O)c1c[nH]c2ccc(S(=O)(=O)N3CCC(C)CC3)cc2c1=O ?
Tau fluor counter: inconclusive; Tau fibril ThT: inactive; Tau fibril FP: 7.9µM

Results for N#Cc1cc(Sc2ccccn2)c([N+](=O)[O-])cc1C#N ?
KinaseGlo FLuc: inactive; NPSR antag: inactive; Tau fluor counter: inconclusive; Tau fibril ThT: 14µM; Tau fibril FP: inactive

What do the screens show for `COc1ccc(C2CC(c3ccccc3)=NN2c2ccc(/C=N/NC(=O)c3ccncc3)cc2)cc1` (stereo not drawn)?
KinaseGlo FLuc: inactive; NPSR antag: inactive; Tau fluor counter: 12.6µM[quencher]; Tau fibril ThT: inconclusive; Tau fibril FP: inconclusive

What do the screens show for `CC[C@@H]1C(c2cccc(C)c2)=NN(c2ccccc2)[C@H]1C(=O)N1CCOC1=O`?
KinaseGlo FLuc: inactive; Tau fluor counter: inconclusive; Tau fibril ThT: inactive; Tau fibril FP: inactive

Results for N#CCCN/N=C(/Cc1nc2ccccc2[nH]1)c1cccc(Cl)c1 ?
KinaseGlo FLuc: inactive; NPSR antag: inactive; Tau fluor counter: inconclusive; Tau fibril ThT: inconclusive; Tau fibril FP: inactive

Results for COc1c(C)cccc1C(=O)Nc1ccc(-c2nc3ccccc3s2)c(Cl)c1 ?
Tau fluor counter: inactive; Tau fibril ThT: inconclusive; Tau fibril FP: inconclusive

Results for COC(=O)c1c(-c2cccs2)csc1NC(=O)COc1ccc(C(C)(C)C)cc1 ?
Tau fluor counter: inactive; Tau fibril ThT: inconclusive; Tau fibril FP: inactive

What do the screens show for `Clc1ccc(N=c2ssnc2Cl)nc1`?
KinaseGlo FLuc: inactive; NPSR antag: inactive; Tau fluor counter: inactive; Tau fibril ThT: inactive; Tau fibril FP: inactive

Results for COc1ccc(OC)c(Nc2nc3ccccc3nc2-n2nc(C)cc2C)c1 ?
Tau fluor counter: 12.6µM[quencher]; Tau fibril ThT: inactive; Tau fibril FP: inconclusive

What do the screens show for `Cc1cc(NC(=O)c2ccc3c(c2)OCO3)ccc1NC(=O)c1ccco1`?
KinaseGlo FLuc: 11µM; NPSR antag: inactive; Tau fluor counter: inactive; Tau fibril ThT: inconclusive; Tau fibril FP: inactive

Results for CC(=O)O[C@H]1CC[C@@]2(C)C(=CC[C@@H]3[C@H]4CC[C@@H]([C@H](C)C(=O)O)[C@]4(C)CC[C@H]32)C1 ?
KinaseGlo FLuc: inactive[7.66 µM]

Results for COC/C=C/C1=CC2=CC(=O)C(C)(OC(=O)c3cnc4ccccc4n3)C(=O)C2=CN1CCc1ccccn1 (stereo not drawn) ?
KinaseGlo FLuc: inactive[7.66 µM]; Tau fluor counter: inactive[11.6 µM]; Tau fibril ThT: inactive[11.5 µM]; Tau fibril FP: inactive[11.6 µM]

How did O=C(CSc1nc(-c2ccc(F)cc2)[nH]c1-c1ccc(F)cc1)Nc1ccc2c(c1)OCCO2 do in these assays?
Tau fluor counter: 8.9µM[quencher]; Tau fibril ThT: inconclusive; Tau fibril FP: inactive

What do the screens show for `COc1cc(N=c2ssnc2Cl)cc(OC)c1`?
KinaseGlo FLuc: inactive; NPSR antag: inactive; Tau fluor counter: inactive; Tau fibril ThT: inactive; Tau fibril FP: inactive

How did CCN(CC)S(=O)(=O)c1cc([N+](=O)[O-])ccc1NNC(=O)Nc1ccc(Cl)c(Cl)c1 do in these assays?
KinaseGlo FLuc: inactive; NPSR antag: 10µM; Tau fluor counter: 7.08µM[quencher]; Tau fibril ThT: inactive; Tau fibril FP: inconclusive

What do the screens show for `O=C1c2ccccc2-c2onc3ccc(Oc4ccccc4)c1c23`?
KinaseGlo FLuc: inactive; NPSR antag: inconclusive; Tau fluor counter: 6.31µM[quencher]; Tau fibril ThT: 4.47µM; Tau fibril FP: inconclusive

Results for Cc1ccc(Nc2cc(C)c3c(O)cccc3n2)cc1C ?
NPSR antag: inactive; Tau fluor counter: 14µM[quencher]; Tau fibril FP: inconclusive

What do the screens show for `COc1ccc(CNc2ncnc3c2nc2n3CCCC2)cc1`?
Tau fluor counter: inactive; Tau fibril ThT: inactive; Tau fibril FP: inactive

What do the screens show for `COCCOC(=O)C1=C(C)NC2(O)c3ccccc3C(=O)C12O` (stereo not drawn)?
KinaseGlo FLuc: inactive; NPSR antag: inactive; Tau fluor counter: inactive; Tau fibril ThT: 11µM; Tau fibril FP: inconclusive

How did CC(=O)c1ccc(NC(=O)c2ccc3c(c2)N(Cc2cccc(Cl)c2)C(=O)c2ccccc2S3(=O)=O)cc1 do in these assays?
Tau fluor counter: inconclusive; Tau fibril ThT: inactive; Tau fibril FP: 16µM

What do the screens show for `O=C1CCCC2=C1Sc1ccc(Cl)cc1N2`?
NPSR antag: inactive; Tau fluor counter: inactive; Tau fibril ThT: 6.3µM; Tau fibril FP: inactive

What do the screens show for `CC1=Nc2ccccc2/C1=C/c1sc(=S)n(-c2cccc(C(=O)O)c2)c1O`?
KinaseGlo FLuc: inactive; NPSR antag: inactive; Tau fluor counter: inconclusive; Tau fibril ThT: 3.5µM; Tau fibril FP: inactive

How did c1cnc2c(c1)ccc1cccnc12 do in these assays?
KinaseGlo FLuc: inactive[7.66 µM]; NPSR antag: inactive; Tau fluor counter: inactive; Tau fibril ThT: 28µM; Tau fibril FP: inconclusive

What do the screens show for `CC1(C)C(O)C=C[C@@]2(C)C1CC(=O)O[C@@]1(C)C3=CC(=O)OC(c4ccoc4)[C@]3(C)CCC21` (stereo partly drawn)?
KinaseGlo FLuc: inactive; Tau fluor counter: inactive; Tau fibril ThT: inconclusive; Tau fibril FP: inactive

How did CCOC(=O)Cc1cc(=O)c2c(=O)n(-c3ccccc3)[nH]c2[nH]1 do in these assays?
KinaseGlo FLuc: inactive; NPSR antag: inactive; Tau fluor counter: inactive; Tau fibril ThT: inconclusive; Tau fibril FP: inactive

What do the screens show for `CC1CCc2c(sc3nnn(CC(=O)Nc4c(C(C)C)cccc4C(C)C)c(=O)c23)C1` (stereo not drawn)?
Tau fluor counter: inactive; Tau fibril ThT: inactive; Tau fibril FP: inactive

Screening data as filed in PubChem BioAssay.
